Bioassay records (PubChem BioAssay)
Most compounds without a hit are left out; they make up all but 8.7% or so of the library.
BAZ2B inh = inhibitors of human BAZ2B bromodomain; AlphaScreen BAZ2B-H3K14Ac peptide displacement; Potency, µM (series often up to 114 µM), inactives show top-dose activity change, negative = inhibition, hits mostly inhibitors; actives 4.4% (n = 360,000); also: % is scaled to controls: 0 for no effect and ±100 for the full control effect; nearly all actives have a fitted effect of over 60% in size
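Inhibition is scored as reduced AlphaScreen emission. The BAZ2B/b-H3(5-23)K14Ac complex (50 nM each) in PBS pH 7.4, 0.01% Tween-20 meets compound (up to 110 uM) for 30 min at RT before bead addition.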
Sfp PPTase inh = blocks B. subtilis Sfp PPTase activity | Q9F4F7 | Biochemical Sfp PPTase activity, qHTS | Potency, µM, for the others: largest response in the series, negative = inhibition, most hits filed as inhibitors | actives 3.5% (n = 310,000) | AID 1490;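 also: the enzyme is Sfp with the accession as filed and its product quenches rhodamine fluorescence; 0% = enzyme reaction without inhibitor and -100% = no enzyme wells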
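Compounds were incubated with enzyme (final 15 nM) for 15 min at room temperature before substrate addition started the reaction. Fluorescence at 525 nm excitation, 598 nm emission was recorded immediately and after 30 minutes.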
HP1b chromo inh = inhibitors of HP1-beta chromodomain binding to methylated histone tails; Potency, µM (highest dose often 114 µM), inactives show at the top dose activity change, negative = inhibition, most hits filed as inhibitors; AlphaScreen HP1-beta / biotin-H3K9me3 peptide binding; AID 540317; actives 0.56% (n = 390,000); also: nearly all actives have a fitted effect of over 70% in size
Target sequence (P83916 whole entry, looked up): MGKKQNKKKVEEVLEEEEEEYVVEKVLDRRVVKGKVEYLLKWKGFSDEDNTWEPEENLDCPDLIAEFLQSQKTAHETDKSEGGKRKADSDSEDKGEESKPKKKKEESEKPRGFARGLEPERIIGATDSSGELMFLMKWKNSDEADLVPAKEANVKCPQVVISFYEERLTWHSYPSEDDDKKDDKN
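HP1-beta protein (50 nM final) preincubated 30 min at room temperature with biotinylated H3(1-18)K9me3 peptide (50 nM) in PBS pH 7.4, 0.01% Tween-20, then compound added for 30 min. AlphaScreen streptavidin donor/nickel chelate acceptor beads (10 ug/mL final), 30 min dark, luminescence read.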
JMJD2A Tudor inh = inhibitors of human JMJD2A Tudor domain | O75164 | AlphaScreen JMJD2A-Tudor / H3K4me3 peptide binding | Potency, µM (series often up to 114 µM), without a hit: top-dose activity change, negative = inhibition, actives largely listed as inhibitors | actives 4.4% (n = 390,000) | AID 504339; also: % is scaled to controls: 0 for no effect and ±100 for the full control effect; nearly all actives have a fitted effect of over 50% in size
G9a block = G9a (human) methyltransferase inhibition; G9a H3K9 monomethylation, AlphaScreen, 2 h; Q96KQ7; AID 504332; Potency, µM (highest dose often 102 µM), for the others: at the top dose activity, negative = inhibition, hits mostly inhibitors; actives 8.8% (n = 350,000); also: % is scaled to controls: 0 for no effect and ±100 for the full control effect; nearly all actives have a fitted effect of over 75% in size
Target sequence (Q96KQ7 913-1193 limits assumed): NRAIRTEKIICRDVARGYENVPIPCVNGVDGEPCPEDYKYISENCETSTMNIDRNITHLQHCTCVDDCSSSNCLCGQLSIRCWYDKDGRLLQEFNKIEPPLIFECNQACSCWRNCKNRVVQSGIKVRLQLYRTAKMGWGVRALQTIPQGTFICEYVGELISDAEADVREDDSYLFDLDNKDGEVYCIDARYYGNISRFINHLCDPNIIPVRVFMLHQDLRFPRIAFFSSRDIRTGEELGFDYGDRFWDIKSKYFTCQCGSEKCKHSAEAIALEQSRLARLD
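Using a bead-based AlphaScreen, monomethylated H3K9 product from 2 h room-temperature reactions (G9a 20 nM, peptide 500 nM, SAM 20 uM) was detected with 0.5 ug/mL rabbit anti-H3K9me1 antibody.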
ALOX12 inh = inhibitors of human 12S-lipoxygenase ALOX12. P18054. purified 12hLO, xylenol orange hydroperoxide absorbance. Potency, µM (titrated, usually from 108 µM), without a hit: at the top dose activity change, negative = inhibition, actives largely listed as inhibitors. actives 1.1% (n = 580,000); also: % is scaled to controls: 0 for no effect and ±100 for the full control effect
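Purified human 12hLO at 150 nM in 25 mM Hepes, 0.01% Triton X-100, pH 7.0, preincubated 15 min at room temperature with compound. Reaction started with 40 uM arachidonic acid, 30 min at room temperature. Hydroperoxide measured by Fe-xylenol orange, 573/405 nm absorbance ratio.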
* = called active by the depositor; ? = inconclusive; · = no result given; [ ] = dose if it differs, or a comment. Calls follow the shape of the dose curve; as a rule, active = well fitted curve in the direction sought with a large enough effect; inconclusive = small, poorly fitted or top-dose-only effect, or another doubt; inactive = no such curve, though single readings can be large; an effect the other way counts as inactive or inconclusive. Potency is read from the fitted curve at half-maximal effect.

SMILES | BAZ2B inh | Sfp PPTase inh | HP1b chromo inh | JMJD2A Tudor inh | G9a block | ALOX12 inh
COc1ccc(C(=O)NC(=S)Nc2cccnc2)cc1OC | -34% | -22% | 13% | -14% | 50µM* | -24%
CCCOc1cccc(C(=O)NC(=S)Nc2ccc(N3CCN(C)CC3)cc2)c1 | -12% | 3% | ? | ? | -16%[59 µM] | ?
O=C(COc1ccccc1)Nc1ccc2ncnc(N3CCCCC3)c2c1 | · | · | · | · | · | 12%
O=[N+]([O-])c1cccc(OCCCN2CCC(Cc3ccccc3)CC2)c1 | · | · | -15% | 79µM* | · | 0.5µM*
COC(=O)c1c(NC(=O)C(C)C)sc(C(=O)N2CCOCC2)c1C | 5% | ? | -21% | -9% | 45µM* | -6%
COC(=O)c1sc2ccccc2c1S(=O)(=O)Nc1cc(OC)c(OC)c(OC)c1 | · | · | · | · | · | -29%
NS(=O)(=O)c1ccc(Nc2nc(-c3cccc([N+](=O)[O-])c3)cs2)cc1 | -20% | 32µM* | 2% | -21% | 40µM* | -24%
CCOC(=O)C1CCCN(c2c(C(=O)c3ccccc3)cnc3ccc(OC)cc23)C1 (stereo unspecified) | ? | -4% | 39% | -32% | 56µM* | -70%
CCC1C(C#N)=C(SCC(N)=O)NC2=C1C(=O)CC(C)(C)C2 (stereo unspecified) | 1% | 8% | -6% | 71µM* | 40µM* | 85%
Cc1cc(N2CCN(C)CC2)nc2ccc(NC(=S)N3CCCCCC3)cc12 | -34% | -9% | 0%[57 µM] | -35% | 56µM* | 20%
CC(C)C[C@@H](CNCC(=O)[C@H](Cc1c[nH]c2ccccc12)NC(=O)c1[nH]cnc1C(=O)N[C@@H](C)CN)NC(=O)c1nc[nH]c1C(=O)N[C@@H](CC(=O)O)C(=O)O | · | · | 22% | 20µM* | · | -11%
CCCOCC1CC(CCc2nc(=S)[nH][nH]2)C(=O)O1 (stereo unspecified) | -2% | 56µM* | ? | 5µM* | 1.8µM* | ?
CCCCCC(=O)Nc1nc(C)c(-c2csc(Nc3ccc(Cl)cc3)n2)s1 | ? | 4% | -22% | ? | 41%[0.501 µM] | ?
COc1cc(/C=N/NC(=S)NCCc2ccccc2)cc(OC)c1OC | -32% | 1% | 11% | ? | -7% | 0%
COc1ccc(-c2cc(C(=O)Nc3ccc(C#N)cc3)no2)cc1 | 5% | · | 27% | -30% | 15%[59 µM] | -21%
COc1ccc(-n2c(CN3CCN(c4ccccc4OC)CC3)nc3ccc([N+](=O)[O-])cc3c2=O)c(OC)c1 | ? | -12% | 5% | ? | 45µM* | 5%
C=CCN(CC=C)C(=O)/C=C/c1csc(C)n1 | · | · | · | · | · | -21%
COc1ccc(CN2CCC[C@H]2c2nc(-c3ccc(-n4ccnc4)nc3)no2)c(OC)c1OC | · | · | · | · | · | 47%
S=c1[nH]nc(-c2cc3ccccc3o2)n1Cc1ccccc1 | ? | 2% | -16% | -27% | 1.1µM* | 45µM*
C(=N\Nc1nc(-c2ccccn2)nc2ccccc12)/c1ccccc1 | 50µM* | -2% | 12% | ? | -16% | ·
CCC(=O)NC(Cc1ccccc1)c1nc2ccccc2[nH]1 (stereo unspecified) | -3% | -3% | 29% | 3% | · | -13%
Cn1c(=O)c2nc(SCc3ccc(F)cc3)n(C)c2n(C)c1=O | · | · | · | · | · | 1%
COc1cc(OC)c2c(-c3ccccc3)cc(=O)oc2c1C(CC(=O)N1CCCC1)c1ccc(N(C)C)cc1 (stereo unspecified) | · | -13% | ? | 22µM* | · | ·
Cn1c(SCC(=O)NCCc2ccccc2)nnc1-c1ccco1 | 4% | 20% | -12% | 89µM* | 12%[12.7 µM] | 7%
C=CCOc1ccc(C(c2c(O)nc(SC)[nH]c2=O)c2c(O)nc(SC)[nH]c2=O)cc1 | · | · | 10% | -4% | · | ?
Cc1nnc(NS(=O)(=O)c2ccc(N=Nc3ccc(N)nc3N)cc2)s1 | · | · | ? | 50µM* | · | -28%
COc1cc(C(=O)NCCc2ccc(S(N)(=O)=O)cc2)cc(OC)c1OC | 3% | 8% | 19% | -18% | -47% | -3%
CCc1oc2ccccc2c1C(=O)CCN1CCCCC1 | 8% | ? | 39% | -22% | 1.4µM* | ?
O=c1cc(CSc2ccc(Cl)cc2)nc(-c2ccccn2)[nH]1 | 28µM* | 8% | 16% | 79µM* | 37% | -4%
